± gives the standard deviation.
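Note: 1 nM active piRISC with 0.1 nM target library at 33 °C single turnover.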

The experiment concerns MILI (PIWIL2) piRISC loaded with piRNA #1 (26 nt). Kind of experiment: pre-steady-state target cleavage rate (min^-1); guide: piRNA #1 5'p-UGAGGUAGUAGGUUGUAUAGUAUCCA; MIWI and MILI are mouse PIWI proteins and EfPiwi is from a freshwater sponge; tags in brackets are library labels; higher = faster piRNA-guided slicing of the target. To be noted: auxiliary factor: 500 nM mouse GTSF1. The essentials: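 Three pooled Cleave-'n-Seq trials supplied the data, with k3 capped at 0.0001 min^-1. In each, […] transcribed, DNA-blocked target RNA library and 1 nM active affinity-purified piRISC with one synthetic guide reacted in HEPES–potassium acetate buffer at 33 °C for 0–8 or 0–960 min, with or without 500 nM GTSF1 partner protein. Uncleaved targets were sequenced and normalised to depth and to weakly complementary targets. A burst-and-steady-state fit provided the pre-steady-state cleavage rate.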
On to GGAGACCUAUCUAUACAUCCUACUUCCUCA, for which the “pre-steady-state target cleavage rate” value came to 0.107 ± 0.019.

As for GGAGUGGAAACUAUACAACCUACUAGCUCA, the “pre-steady-state target cleavage rate” value stood at 0.0453 ± 0.013.

On to GGAGACCUAUGUAUACUACCUACAACCUCA, for which the “pre-steady-state target cleavage rate” value is 0.0574 ± 0.0091.

On to GGAGACCUAUCUAUACAACCUACUAGCUCA, for which the “pre-steady-state target cleavage rate” value came to 0.0827 ± 0.014.

Turning to GGAGACCUUACUAUACUACCUUCUACCUCA, the “pre-steady-state target cleavage rate” value stood at 0.0109 ± 0.0029.

Consider GGAGACCUAUGAAUACAACGUACUACCUGA, for which the “pre-steady-state target cleavage rate” value is 0.00311 ± 0.0023.

In the case of “GGAGACCUAUGAUAACAACCUACUACCUCU [g2:g16:cont:t1U]”, the “pre-steady-state target cleavage rate” value was 0.00588 ± 0.0024.

GGAGACCUAUCUAUUCAACCUACUACCUGA: the “pre-steady-state target cleavage rate” value was 0.0654 ± 0.014.

Take GGAGACCUAACUAUACAACGUACAACCUCA: the “pre-steady-state target cleavage rate” value was 0.0148 ± 0.005.

As to GGAGACCUAACUUUUCAACCUACUACCUCA, the “pre-steady-state target cleavage rate” value stood at 0.0456 ± 0.014.

Take GGAGACCUAUGAUUACAAGCUACUACGUCA: the “pre-steady-state target cleavage rate” value came to 0.00819 ± 0.0037.

Regarding GGAGACCUAUGAAAACAACCUACAACCUCA, the “pre-steady-state target cleavage rate” value came to 0.00529 ± 0.0026.

Turning to GGAGACCUAUGUAUACAACCUUCUACCUCA, the “pre-steady-state target cleavage rate” value came to 0.00351 ± 0.0017.

In the case of GGAGACCUAUGUUUACAACCUACUAGCUCA, the “pre-steady-state target cleavage rate” value worked out at 0.00692 ± 0.0034.

Turning to GGAGACCUUAUAUACAACCUACUACCUCA, the “pre-steady-state target cleavage rate” value amounted to 0.0314 ± 0.0072.

As for GGAGACCAUACUAAACAACCUACUACGUCA, the “pre-steady-state target cleavage rate” value worked out at 0.0881 ± 0.014.

As to GGAGACCUAUGAUAUGUACCUACUAGCUCA, the “pre-steady-state target cleavage rate” value is under 0.0001.

Turning to GGAGACCUAUGAAUACUACCUACUAGCUCA, the “pre-steady-state target cleavage rate” value was found to be 0.00378 ± 0.0025.

Take GGAGACCAUACUAUACUAGCUACUACCUCA: the “pre-steady-state target cleavage rate” value was 0.182 ± 0.018.

As for GGAGACCUAUCUAUACAAGCUAGUACCUCA, the “pre-steady-state target cleavage rate” value is 0.107 ± 0.017.

On to GGAGACCUAUCUAUACAACCUUACUACCUCA, for which the “pre-steady-state target cleavage rate” value was found to be 0.00278 ± 0.0026.

Consider GGAGAGGAUUCUAUACAACCUUCUACCUCA, for which the “pre-steady-state target cleavage rate” value is 0.00976 ± 0.0032.

As for GGAGACCUAUGAAUACAACCUACUACCGCA, the “pre-steady-state target cleavage rate” value is 0.00764 ± 0.003.

Consider GGAGAGGAUUCUAUACAACCUACUAGCUCA, for which the “pre-steady-state target cleavage rate” value was found to be 0.0566 ± 0.01.

As to GGAGACCUAUGUAUUCAACCUACUUCCUCA, the “pre-steady-state target cleavage rate” value worked out at 0.00515 ± 0.0026.

Take GGAGACCUUACUAUACAACGUACUAGCUCA: the “pre-steady-state target cleavage rate” value was 0.0137 ± 0.0043.

Turning to GGAGACCUAUCUAAACAAGCUACUACCUCA, the “pre-steady-state target cleavage rate” value came out at 0.176 ± 0.019.

As for GGAGACCUUUGAAUACAACCUACUACCUCA, the “pre-steady-state target cleavage rate” value came out at 0.00751 ± 0.0038.

Consider GGAGACCUAUGAAUACAACCUUCUACCUCA, for which the “pre-steady-state target cleavage rate” value turned out to be 0.00275 ± 0.0024.

Consider GGAGACCUUACUAUACAACCUACUACCAUCA, for which the “pre-steady-state target cleavage rate” value was 0.162 ± 0.024.

For the sequence GGAGACCAUAGUAUACAACCUACUUCCUCA, the “pre-steady-state target cleavage rate” value came out at 0.073 ± 0.014.

With GGAGACCAUACUAUACCACCUACUACCUCA, the “pre-steady-state target cleavage rate” value turned out to be 0.157 ± 0.013.

As to GGAGACCUAUGUAUAGAUCCUACUACCUCA, the “pre-steady-state target cleavage rate” value came out at 0.0611 ± 0.0081.

As to GGAGACCUAUGUUUUCAACCUACUACCUCA, the “pre-steady-state target cleavage rate” value stood at 0.00894 ± 0.0025.

GGAGACGAUACUAUACACCUACUACCUCA: the “pre-steady-state target cleavage rate” value stood at 0.0294 ± 0.0067.

Take GGAGACCUAUGUAUACAACCUAUCUACCUCA: the “pre-steady-state target cleavage rate” value came to 0.0415 ± 0.01.

On to GGAGACCUUACUAUAUCAACCUACUACCUCA, for which the “pre-steady-state target cleavage rate” value worked out at 0.0609 ± 0.0086.

For the sequence GGAGACCUAUGAUUACAACCUACUAGCUCA, the “pre-steady-state target cleavage rate” value is 0.00322 ± 0.0026.

In the case of GGAGACCUAUGUAUUCAAGCUACUACCUCA, the “pre-steady-state target cleavage rate” value stood at 0.109 ± 0.011.

On to GGAGACGAUACAAUUCAACCUACUACCUCA, for which the “pre-steady-state target cleavage rate” value was determined as 0.147 ± 0.01.

The record behind these values is the supplement of paper PMC10338343.
